Assay [1] in a line: Primary qHTS for Vero E6 cytotoxicity: counterscreen for inhibitors of SARS-S pseudo-typed particle cell entry (AID 1479150). On the technique in general: qHTS replaces the single test concentration by a dilution series.
Assay [2] in a line: Cytotoxicity counterscreen for inhibitors of SARS-CoV-2 cell entry (AID 1645845). Also: nearly all actives have a fitted effect of over 50% in size. Also: potency is read from the fitted curve at half-maximal effect. Summed up:
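48 h compound treatment (after 1 h preincubation), HEK293-ACE2 cells, 37 C/5% CO2; ATP luminescence endpoint; normalized to cell wells and media blanks.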

A short description of assay [3]: Primary qHTS to identify inhibitors of SARS-CoV-2 cell entry (AID 1645846). Also: nearly all actives have a fitted effect of over 45% in size. Also: potency is read from the fitted curve at half-maximal effect. The following applies: activity change, negative = inhibition: at 57.1 µM (top of the series) unless noted. Summed up:
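Inhibition of spike-mediated entry was scored in human ACE2-transfected Expi293F cells. Particles were MLV-pseudotyped with Wuhan-Hu-1 S carrying a 19-aa C-terminal deletion; signal was luciferase after two days, scaled between spike PP and fusion-protein-free PP.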

A short description of assay [4]: Primary qHTS for inhibitors of MERS-S pseudo-typed particle cell entry (AID 1479149). Also: nearly all actives have a fitted effect of over 60% in size. Also: potency is read from the fitted curve at half-maximal effect. As to activity change, negative = inhibition: % is scaled to controls: 0 for no effect and ±100 for the full control effect.
Assay [5] in a line: Confirmatory qHTS for activators (rescue) of SARS-CoV-2 Cytopathic Effect (CPE) (AID 1508606). Also: nearly all actives have a fitted effect of over 70% in size. Also: potency is read from the fitted curve at half-maximal effect.
Assay [6] can be described thus: VSVG counterscreen qHTS to identify inhibitors of SARS-CoV-2 cell entry (AID 1645847). Also: potency is read from the fitted curve at half-maximal effect; nearly all actives have a fitted effect of over 65% in size. In short, it runs like this: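 Luminescence from a luciferase reporter, normalised to bald particle and VSV-G pseudotyped particle wells, is the read-out. Cells are HEK293 expressing human ACE2, exposed to compound 1 h before a 48 h particle infection at 37 °C.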
Assay [7] in a line: Confirmatory qHTS for VERO E6 Cytotoxicity Assay: Counterscreen for SARS-CoV-2 CPE Assay (AID 1508605). Also: nearly all actives have a fitted effect of over 60% in size. Also: potency is read from the fitted curve at half-maximal effect.
A short description of assay [8]: Primary qHTS for inhibitors of La Crosse Virus (LACV) - induced cell death in SH-SY5Y cells (AID 1508616; active = well fitted curve in the direction sought with a large enough effect; an effect the other way counts as inactive or inconclusive; also: potency is read from the fitted curve at half-maximal effect;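 as to activity change: top concentration of the series differs between compounds; 0% = infected DMSO wells and 100% = uninfected DMSO wells; higher means more rescue of cells from virus-induced death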). Summed up: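 Readout was luminescence from ATPLite 1step added after a 6-day LACV infection (0.01 MOI) of SH-SY5Y cells that had received pin-transferred compound 24 hr after seeding.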
For assay [9], the target named is Calcium and integrin-binding protein 1 (Homo sapiens) (UniProt Q99828). Nature of the assay: Primary qHTS for Identification of Calcium Integrin Binding Protein 1 (CIB1) Competitor (AID 1508620; active = well fitted curve in the direction sought with a large enough effect; an effect the other way counts as inactive or inconclusive;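 also: GST tagged CIB1 binding a fluorescein labelled alphaIIb integrin peptide tracer; top concentration of the series differs between compounds; % is scaled to controls: 0 for no effect and ±100 for the full control effect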). In short, it runs like this: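 CIB1-GST (1 uM final) and compound incubated 15 min at room temperature before adding FITC-alphaIIb peptide tracer (100 nM final). Competition for binding read by fluorescence polarization (ex 480, em 540) after another 15 min at room temperature.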

Assay [10] is described as follows: Primary qHTS for small molecule stabilizers of the endoplasmic reticulum resident proteome: Secreted ER Calcium Modulated Protein (SERCaMP) assay (AID 1508630; active = well fitted curve in the direction sought with a large enough effect; an effect the other way counts as inactive or inconclusive; also: % is scaled to controls: 0 for no effect and ±100 for the full control effect). Summed up: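 GLuc-SERCaMP-expressing SH-SY5Y cells, pretreated 16 h with compound, are challenged with thapsigargin to empty ER calcium stores; after 4 h, coelenterazine is added directly to the medium and luminescence is imaged.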

The target in assay [11] is Cytochrome P450 2D6 (Homo sapiens) (UniProt P10635). In words: Cytochrome P450 family 2 subfamily D member 6 (CYP2D6) small molecule antagonists: luciferase biochemical (cell-free) qHTS assay (AID 1645840; active = well fitted curve in the direction sought with a large enough effect in the repeat runs; an effect the other way counts as inactive or inconclusive; also: % is scaled to controls: 0 for no effect and ±100 for the full control effect; nearly all actives have a fitted effect of over 55% in size). In short, it runs like this: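 P450-Glo luminescent screen: recombinant CYP2D6 enzyme–proluciferin substrate mix preincubated with compound 10 min at room temperature, then NADPH regeneration added for 1 h at room temperature. Detection reagent added for 20 min; luciferin light read as relative luminescence units.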

Assay [12] concerns the target Cytochrome P450 2C9 (Homo sapiens) (UniProt P11712). Nature of the assay: Cytochrome P450 family 2 subfamily C member 9 (CYP2C9) small molecule antagonists: luciferase biochemical (cell-free) qHTS assay (AID 1645842; active = well fitted curve in the direction sought with a large enough effect in the repeat runs; an effect the other way counts as inactive or inconclusive; also: nearly all actives have a fitted effect of over 55% in size; also: potency is read from the fitted curve at half-maximal effect). In short, it runs like this:
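Luminescence, after 20 min with luciferin detection reagent, reflected CYP2C9 turnover during a 1 h NADPH-driven reaction at 37C. Enzyme-substrate mix contained 0.4% bovine serum albumin and was preincubated with compound 10 min at room temperature.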

In the next assay the target is Papain (Carica papaya) (UniProt P00784). In words: Primary qHTS assay for inhibitors of the protease papain (AID 1645873; active = well fitted curve in the direction sought with a large enough effect; an effect the other way counts as inactive or inconclusive;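 also: papain turnover of Z-FR-AMC read as the AMC fluorescence gain over 10 min; % is scaled to controls: 0 for no effect and ±100 for the full control effect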).

Structures are written as SMILES. Values joined by “and” are separate entries in the source; they are usually repeats but may differ in a detail not shown here. Equal entries are not always repeated. Records with an inconclusive call do not appear. A structure can be active in one record and inactive in another. Active and inactive are the calls of the source. Unless noted, calls follow the shape of the full dose curve. Numbered stars: 1 amine (or outer) side, 2 acyl side, 3 side chain; on linkers, the order of the positions; unused ones are H or OH. Bridge positions count the residues as written; N and C are the ends. Square brackets hold non-standard residues; d marks the D form. Peptide text beside a SMILES is read from it. I, II: the chains in the order shown. Actinocin(9to1) = Cc1c2oc3c(C)ccc(C(=O)[*:1])c3nc-2c(C(=O)[*:2])c(N)c1=O; NMeV = CN[C@H](C(=O)O)C(C)C; Sar = CNCC(=O)O

Calcium and integrin-binding protein 1 (Homo sapiens), sequence (Q99828 whole entry, looked up): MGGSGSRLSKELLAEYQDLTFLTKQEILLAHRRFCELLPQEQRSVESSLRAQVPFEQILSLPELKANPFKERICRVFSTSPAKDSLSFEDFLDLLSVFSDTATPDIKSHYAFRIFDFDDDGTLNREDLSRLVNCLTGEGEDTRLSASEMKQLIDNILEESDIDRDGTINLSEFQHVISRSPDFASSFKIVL
Cytochrome P450 2C9 (Homo sapiens), sequence (P11712 whole entry, looked up): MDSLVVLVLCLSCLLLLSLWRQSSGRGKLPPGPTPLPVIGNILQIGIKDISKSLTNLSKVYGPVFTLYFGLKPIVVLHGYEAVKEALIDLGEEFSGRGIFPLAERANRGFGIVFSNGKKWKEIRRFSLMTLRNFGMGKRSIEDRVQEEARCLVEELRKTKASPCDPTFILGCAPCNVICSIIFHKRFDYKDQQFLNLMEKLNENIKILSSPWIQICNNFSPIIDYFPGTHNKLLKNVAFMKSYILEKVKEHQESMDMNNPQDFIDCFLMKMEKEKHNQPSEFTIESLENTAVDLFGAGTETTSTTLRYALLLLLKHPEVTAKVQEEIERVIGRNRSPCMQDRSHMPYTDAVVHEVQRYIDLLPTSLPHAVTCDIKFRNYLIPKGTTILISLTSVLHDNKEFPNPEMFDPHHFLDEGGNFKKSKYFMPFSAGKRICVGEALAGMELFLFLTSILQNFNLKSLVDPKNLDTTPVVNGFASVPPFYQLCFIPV
Cytochrome P450 2D6 (Homo sapiens), sequence (P10635 whole entry, looked up): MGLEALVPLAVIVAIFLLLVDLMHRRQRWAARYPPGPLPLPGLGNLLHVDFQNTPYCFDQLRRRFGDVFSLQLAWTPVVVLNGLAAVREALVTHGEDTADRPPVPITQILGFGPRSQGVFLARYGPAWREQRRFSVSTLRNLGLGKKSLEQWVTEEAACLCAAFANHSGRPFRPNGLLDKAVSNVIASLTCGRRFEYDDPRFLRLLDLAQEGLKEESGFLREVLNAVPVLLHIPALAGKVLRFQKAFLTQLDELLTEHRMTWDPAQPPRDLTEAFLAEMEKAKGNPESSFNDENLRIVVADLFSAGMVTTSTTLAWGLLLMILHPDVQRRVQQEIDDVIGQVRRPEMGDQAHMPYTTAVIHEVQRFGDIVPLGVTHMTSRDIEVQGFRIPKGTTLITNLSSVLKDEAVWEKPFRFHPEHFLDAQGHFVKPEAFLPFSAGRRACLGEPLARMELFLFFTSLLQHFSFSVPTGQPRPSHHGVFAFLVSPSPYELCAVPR
Papain (Carica papaya), sequence (P00784 whole entry, looked up): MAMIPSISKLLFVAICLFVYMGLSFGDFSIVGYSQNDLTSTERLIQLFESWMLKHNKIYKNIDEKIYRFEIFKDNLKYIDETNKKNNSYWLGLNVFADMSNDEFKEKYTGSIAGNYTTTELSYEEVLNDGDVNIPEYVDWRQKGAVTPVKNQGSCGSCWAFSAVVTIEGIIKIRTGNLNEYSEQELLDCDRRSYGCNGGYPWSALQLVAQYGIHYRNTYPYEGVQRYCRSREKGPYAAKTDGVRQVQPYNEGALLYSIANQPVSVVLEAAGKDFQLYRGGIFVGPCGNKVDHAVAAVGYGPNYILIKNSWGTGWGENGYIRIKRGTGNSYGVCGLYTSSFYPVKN

Take `OCCN1CCN(CCCN2c3ccccc3Sc3ccc(C(F)(F)F)cc32)CC1`: the Potency result in [1], in assay [2] and in assay [3] was “inactive” each time.
In the case of `CC(C)C[C@H](NC(=O)[C@H](Cc1ccccc1)NC(=O)c1cnccn1)B(O)O`, the Potency result in assay [4] is “inactive”. For the same molecule, in assay [3], the activity change, negative = inhibition is -95.1%.
Regarding `Nc1nc(N)c2nc(-c3ccccc3)c(N)nc2n1`, the Potency entry in assay [4], in assay [1] and in assay [3] was “inactive” throughout.
With `Nc1nc(=S)c2[nH]cnc2[nH]1`, the Potency result in assay [4] is “inactive”. Further, the Potency in assay [3] is 14.1 µM (active).
Consider `OCCN1CCN(CCCN2c3ccccc3Sc3ccc(Cl)cc32)CC1`, for which the Potency result in assay [1] and in assay [5] was “inactive” in each case. For the same molecule, the Potency in assay [2] was 28.2 µM (active).
As to `Cc1c2oc3c(C)ccc(C(=O)N[C@@H]4C(=O)N[C@H](C(C)C)C(=O)N5CCC[C@H]5C(=O)N(C)CC(=O)N(C)[C@@H](C(C)C)C(=O)O[C@@H]4C)c3nc-2c(C(=O)N[C@@H]2C(=O)N[C@H](C(C)C)C(=O)N3CCC[C@H]3C(=O)N(C)CC(=O)N(C)[C@@H](C(C)C)C(=O)O[C@@H]2C)c(N)c1=O` (I: T[dV]P[Sar][NMeV] / II: T[dV]P[Sar][NMeV]; ester I:1-I:C, II:1-II:C; linker I:N-II:N via Actinocin(9to1)), the Potency entry in [1] and in assay [2] was “inactive” throughout. Besides, the activity change, negative = inhibition in assay [3] was -94.7%. In addition, in assay [6], the Potency was 0.0429 µM (active).
`CCCNCC(O)COc1ccccc1C(=O)CCc1ccccc1` (stereo unspecified): the Potency entry in assay [1], in assay [7] and in assay [2] was “inactive” in each case. In addition, the Potency in [3] is 20 µM (active) and 35.5 µM (active).
For `CN(Cc1cnc2nc(N)nc(N)c2n1)c1ccc(C(=O)N[C@@H](CCC(=O)O)C(=O)O)cc1`, in assay [4], the Potency result is “inactive”. In addition, in assay [3], the activity change, negative = inhibition is -94.2%.
Take `CCN(CC)C(=S)SSC(=S)N(CC)CC`: the Potency entry in assay [4] was “inactive”. Besides, in assay [3], the Potency was 891 nM (active) and 7.94 µM (active).
In the case of `CNCC[C@@H](Oc1ccccc1C)c1ccccc1`, in [1], the Potency result was “inactive”. In addition, in assay [3], the activity change, negative = inhibition was -15.9%.
Consider `CN1CCN(CCCN2c3ccccc3Sc3ccc(Cl)cc32)CC1`, for which, in [1], the Potency result is “inactive”. For the same molecule, the Potency in [7] was 20 µM (active).
On to `COC(=O)C1=C(C)NC(C)=C(C(=O)OCC(C)C)C1c1ccccc1[N+](=O)[O-]` (stereo unspecified), for which the Potency result in assay [1] was “inactive”. Further, the activity change, negative = inhibition in assay [3] is -96.9%. In addition, in [6], the Potency was 5.41 µM (active).
Consider `CSc1ccc2c(c1)N(CCC1CCCCN1C)c1ccccc1S2` (stereo unspecified), for which the Potency entry in assay [1] is “inactive”.
Take `COC1=CC(=O)C[C@@H](C)[C@]12Oc1c(Cl)c(OC)cc(OC)c1C2=O`: the Potency entry in assay [4], in assay [1] and in assay [2] was “inactive” each time.
For the molecule `CCc1nn(CCCN2CCN(c3cccc(Cl)c3)CC2)c(=O)n1CCOc1ccccc1`, the Potency result in [1] is “inactive”.
In the case of `C=C(C)[C@H]1Cc2c(ccc3c2O[C@@H]2COc4cc(OC)c(OC)cc4[C@@H]2C3=O)O1`, the Potency entry (in [4]; in [9]; in assay [11]; with Papain (Carica papaya)) was “inactive” each time. Also, the results for the Potency in [8] and in assay [12] were 0.316 µM (active) and 6.17 µM (active), respectively. In addition, in assay [10], the result was inactive.
For the molecule `CC(C)C[C@H](NC(=O)[C@H](CCc1ccccc1)NC(=O)CN1CCOCC1)C(=O)N[C@@H](Cc1ccccc1)C(=O)N[C@@H](CC(C)C)C(=O)[C@@]1(C)CO1`, the Potency entry in [4] was “inactive”. Moreover, the activity change, negative = inhibition in assay [3] was -96% and -97.8%.
Turning to `CNCCCC1c2ccccc2C=Cc2ccccc21`, the Potency entry in assay [1] and in assay [7] was “inactive” throughout.
Turning to `Cc1oncc1C(=O)Nc1ccc(C(F)(F)F)cc1`, the Potency result in [4] is “inactive”. Moreover, the Potency in [2] is 8.91 µM (active). Also, in [3], the Potency entry is “inactive” and the activity change, negative = inhibition is -15.8%.
As for `O=C(CCCN1CCC(O)(c2ccc(Cl)cc2)CC1)c1ccc(F)cc1`, the Potency result in [1] and in assay [2] was “inactive” each time.
Take `O=c1[nH]c2ccccc2n1CCCN1CCC(n2c(=O)[nH]c3cc(Cl)ccc32)CC1`: the Potency entry (in [1]; in assay [8]; in [9]; in assay [2]; with Papain (Carica papaya)) was “inactive” in each case. Besides, the result in [10] was inactive. In [3], the activity change, negative = inhibition was -22.6%.
`CCC1=C[C@@H]2CN(C1)Cc1c([nH]c3ccccc13)[C@@](C(=O)OC)(c1cc3c(cc1OC)N(C)[C@H]1[C@@](O)(C(=O)OC)[C@H](OC(C)=O)[C@]4(CC)C=CCN5CC[C@]31[C@@H]54)C2`: the values for the Potency in assay [4], in assay [3] and in assay [6] were 3.16 µM (active), 2.82 µM (active) and 1.67 µM (active), respectively. The Potency entry in assay [2] is “inactive”. Moreover, the activity change, negative = inhibition in [3] was -90.3%.
Regarding `NNc1nncc2ccccc12`, the Potency entry in assay [4], in [2] and in [3] was “inactive” throughout. In addition, in assay [3], the activity change, negative = inhibition amounted to 83.2% [at 27.1 µM].
As for `O=C(O)c1ccc(-n2nc(-c3ccccc3O)nc2-c2ccccc2O)cc1`, the Potency result in assay [1] is “inactive”. Also, the Potency in [6] is 24.1 µM (active).
Take `Cc1ccc(-n2[nH]c(C)c(N=Nc3cccc(-c4cccc(C(=O)O)c4)c3O)c2=O)cc1C`: the Potency result in assay [1] and in assay [2] was “inactive” throughout.
In the case of `CC1(CN2CCC(n3c(=O)[nH]c4ccccc43)CC2)OCc2ccccc2-n2cccc21` (stereo unspecified), the Potency result in [7] and in [2] was “inactive” each time. Moreover, the activity change, negative = inhibition in [3] is -26.7%.
In the case of `O=C(O)C(=O)c1cn(Cc2ccccc2)c2ccc(-c3ccc(OC(F)(F)F)cc3)cc12`, the Potency entry in [7], in [9] and in [2] was “inactive” throughout. In addition, the outcome in assay [10] was inactive. Moreover, the Potency in assay [12] is 16.9 µM (active). Further, the activity change, negative = inhibition in [3] is -24.2%.
Consider `CN(C)C(=O)C(CCN1CCC(O)(c2ccc(Cl)cc2)CC1)(c1ccccc1)c1ccccc1`, for which the Potency entry in assay [1], in assay [7] and in assay [2] was “inactive” in each case. Also, the Potency in assay [6] was 24.1 µM (active).
With `CCCCc1oc2ccc(NS(C)(=O)=O)cc2c1C(=O)c1ccc(OCCCN(CCCC)CCCC)cc1`, the Potency was 17.8 µM (active) in assay [4] and 11.2 µM (active) in assay [3].
On to `CNCCC(Oc1ccc(C(F)(F)F)cc1)c1ccccc1` (stereo unspecified), for which the Potency entry in [1], in assay [7] and in [2] was “inactive” each time. In addition, in [6], the Potency was 0.121 µM (active).
On to `CN1CCc2cccc3c2[C@H]1Cc1ccc(O)c(O)c1-3`, for which the Potency entry in [4], in assay [1] and in assay [2] was “inactive” each time.
As to `COc1c(C)c2c(c(O)c1C/C=C(\C)CCC(=O)O)C(=O)OC2`, the Potency entry in [1] and in assay [2] was “inactive” each time. Moreover, the Potency in [3] was 1 µM (active); in [6] it was 0.482 µM (active).
As for `COc1cc(C(C)=O)ccc1OCCCN1CCC(c2noc3cc(F)ccc23)CC1`, in assay [7], the Potency result was “inactive”. Moreover, the Potency in [5] is 11.2 µM (active).
For `C[C@H]1O[C@@H](O[C@H]2[C@@H](O)C[C@H](O[C@H]3[C@@H](O)C[C@H](O[C@H]4CC[C@@]5(C)[C@H](CC[C@@H]6[C@@H]5CC[C@]5(C)[C@@H](C7=CC(=O)OC7)CC[C@]65O)C4)O[C@@H]3C)O[C@@H]2C)C[C@H](O)[C@@H]1O`, the Potency result in assay [4], in assay [11] and in assay [12] was “inactive” in each case. In addition, in assay [10], the outcome was inactive.
